A number with no mark means an inactive call. Results filed as inconclusive are left out. Where a call stands in place of a potency, no number is given. Activity calls are given as the source filed them. Unless noted, the call rests on the fitted dose curve; in most records, active means well fitted curve in the direction sought with a large enough effect; inconclusive means small, poorly fitted or top-dose-only effect, or another doubt; inactive means no such curve, though single readings can be large; an effect the other way counts as inactive or inconclusive.
Experiments:
[1] = target: Cytochrome P450 1A2 (Homo sapiens) (UniProt P05177); experiment: p450-cyp1a2 (AID 410; calls by dose curve)
Cytochrome P450 1A2 (Homo sapiens), sequence (P05177 whole entry, looked up): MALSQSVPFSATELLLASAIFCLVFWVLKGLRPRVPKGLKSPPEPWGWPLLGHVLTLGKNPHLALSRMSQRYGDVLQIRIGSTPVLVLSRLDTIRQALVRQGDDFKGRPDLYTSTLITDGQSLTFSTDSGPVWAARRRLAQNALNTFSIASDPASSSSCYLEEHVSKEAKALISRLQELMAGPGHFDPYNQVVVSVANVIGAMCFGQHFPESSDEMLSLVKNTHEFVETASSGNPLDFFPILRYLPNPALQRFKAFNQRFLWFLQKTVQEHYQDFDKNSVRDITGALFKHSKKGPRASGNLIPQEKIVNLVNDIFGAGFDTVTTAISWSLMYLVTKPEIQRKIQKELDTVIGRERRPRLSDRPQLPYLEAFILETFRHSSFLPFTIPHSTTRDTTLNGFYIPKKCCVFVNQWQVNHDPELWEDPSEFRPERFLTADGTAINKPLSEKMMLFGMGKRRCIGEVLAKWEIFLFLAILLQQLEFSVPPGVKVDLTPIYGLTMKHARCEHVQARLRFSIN
Procedure, shortened: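 20nM CYP1A2 with 100uM Luciferin-ME (at Km) in 100mM KPO4; compound preincubated 10 min, NADPH regeneration added, 60 min at room temperature. Luciferin quantified by luminescence after detection reagent; normalized to 57 uM furafylline.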

[2] = target: Glucocorticoid receptor (Homo sapiens) (UniProt P04150); experiment: GR-GFP Redistribution (AID 450;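 active means compounds whose dose series gives a full or clear partial fitted curve of increased nuclear translocation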; further: potency means the concentration at half of the fitted maximal effect); details: U2OS GR-GFP nuclear translocation, laser cytometry, 2 h
Glucocorticoid receptor (Homo sapiens), sequence (P04150 whole entry, looked up, the tested form may be a part): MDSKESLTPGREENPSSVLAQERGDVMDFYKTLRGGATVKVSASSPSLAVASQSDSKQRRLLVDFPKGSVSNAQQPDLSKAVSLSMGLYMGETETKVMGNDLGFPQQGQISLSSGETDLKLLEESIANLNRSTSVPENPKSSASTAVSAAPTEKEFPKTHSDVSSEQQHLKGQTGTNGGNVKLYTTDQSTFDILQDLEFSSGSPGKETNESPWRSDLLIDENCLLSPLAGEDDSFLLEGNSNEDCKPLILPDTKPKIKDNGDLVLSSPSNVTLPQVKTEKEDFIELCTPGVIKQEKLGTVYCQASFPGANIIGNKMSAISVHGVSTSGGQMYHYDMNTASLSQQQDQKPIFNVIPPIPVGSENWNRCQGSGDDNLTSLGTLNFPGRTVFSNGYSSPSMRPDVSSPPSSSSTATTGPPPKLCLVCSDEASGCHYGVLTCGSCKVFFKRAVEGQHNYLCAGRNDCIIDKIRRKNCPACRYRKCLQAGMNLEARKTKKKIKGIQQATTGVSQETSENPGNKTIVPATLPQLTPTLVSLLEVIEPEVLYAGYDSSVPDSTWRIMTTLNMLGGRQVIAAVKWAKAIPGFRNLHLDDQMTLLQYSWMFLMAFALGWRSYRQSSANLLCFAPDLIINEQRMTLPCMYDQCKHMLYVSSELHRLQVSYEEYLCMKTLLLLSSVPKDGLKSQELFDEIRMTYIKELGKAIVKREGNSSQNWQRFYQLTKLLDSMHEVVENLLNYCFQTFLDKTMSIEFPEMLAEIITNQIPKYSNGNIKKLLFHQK

[3] = target: Glucocorticoid receptor (Homo sapiens) (UniProt P04150); experiment: GR-EFC Redistribution (AID 451; calls by dose curve; further: potency means the concentration at half of the fitted maximal effect); details: CHO-K1 GR-EFC translocation, beta-gal luminescence, 2 h
Procedure, shortened: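 CHO-K1 cells expressing nuclear EA and GR-ED fragments of b-gal; compounds titrated up to 46 uM final, 2 h at 37 C. GR nuclear translocation read as complemented b-gal luminescence after 1 h RT detection.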

[4] = target: Mitogen-activated protein kinase 10 (Mus musculus) (UniProt Q61831); experiment: JNK3 AlphaScreen Assay (AID 530; active means well fitted curve in either direction with a large enough effect, not every such curve was filed as active;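 further: kinase came from lysate of stimulated human HepG2 cells; signal reports phosphorylation of biotinylated GST-cJun 1-79 at Ser73 with 10 µM ATP; series mostly up to about 57 µM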)
Procedure, shortened: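 Pre-activated (IL-1β/TNFα) JNK3 in HepG2 lysates phosphorylates biotin-GST-cJun(1-79), 10 uM ATP; anti-phospho-cJun(Ser73) AlphaScreen read at room temperature, pH 7.6 Tris buffer. Compounds pre-incubated 15 min as titrations.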

[5] = target: 3',5'-cyclic-AMP phosphodiesterase 4B (Homo sapiens) (UniProt Q07343); experiment: qHTS Assay for Inhibitors of PDE-IV (AID 607; active means well fitted activation curve with a large enough effect in the main read-out, with a control signal flat, not every such curve was filed as active)
3',5'-cyclic-AMP phosphodiesterase 4B (Homo sapiens), sequence (Q07343 whole entry, looked up): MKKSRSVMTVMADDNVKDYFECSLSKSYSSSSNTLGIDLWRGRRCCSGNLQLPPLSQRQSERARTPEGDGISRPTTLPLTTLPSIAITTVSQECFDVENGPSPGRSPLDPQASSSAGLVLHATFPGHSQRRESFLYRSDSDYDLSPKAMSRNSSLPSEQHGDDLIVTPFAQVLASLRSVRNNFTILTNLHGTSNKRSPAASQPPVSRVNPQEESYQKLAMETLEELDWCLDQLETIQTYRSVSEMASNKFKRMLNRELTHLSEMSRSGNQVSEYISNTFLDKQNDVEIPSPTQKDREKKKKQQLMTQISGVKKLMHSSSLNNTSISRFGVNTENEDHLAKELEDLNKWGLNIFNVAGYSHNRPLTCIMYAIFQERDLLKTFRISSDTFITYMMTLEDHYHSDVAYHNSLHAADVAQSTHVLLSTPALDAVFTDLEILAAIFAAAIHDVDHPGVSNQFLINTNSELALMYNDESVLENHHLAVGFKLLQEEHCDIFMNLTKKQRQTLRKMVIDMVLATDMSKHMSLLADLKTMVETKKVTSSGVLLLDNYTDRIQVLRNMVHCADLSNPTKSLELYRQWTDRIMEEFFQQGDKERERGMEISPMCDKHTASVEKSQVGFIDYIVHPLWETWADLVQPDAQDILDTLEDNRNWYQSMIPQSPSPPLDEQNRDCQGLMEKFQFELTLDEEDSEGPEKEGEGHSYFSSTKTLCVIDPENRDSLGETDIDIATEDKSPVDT
Procedure, shortened: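 Cell-based read-out of cAMP via a modified cyclic nucleotide-gated channel and membrane potential dye (535/590 nm) in HEK293 cells expressing PDE4 endogenously. Compounds tested up to 22.9 uM final; 100 uM RO 20-1724 reference.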

[6] = target: Cytochrome P450 3A4 (Homo sapiens) (UniProt P08684); experiment: qHTS Assay for Activators of Cytochrome P450 3A4 (AID 885); further: nearly all actives have a fitted effect of over 65% in size
Cytochrome P450 3A4 (Homo sapiens), sequence (P08684 whole entry, looked up): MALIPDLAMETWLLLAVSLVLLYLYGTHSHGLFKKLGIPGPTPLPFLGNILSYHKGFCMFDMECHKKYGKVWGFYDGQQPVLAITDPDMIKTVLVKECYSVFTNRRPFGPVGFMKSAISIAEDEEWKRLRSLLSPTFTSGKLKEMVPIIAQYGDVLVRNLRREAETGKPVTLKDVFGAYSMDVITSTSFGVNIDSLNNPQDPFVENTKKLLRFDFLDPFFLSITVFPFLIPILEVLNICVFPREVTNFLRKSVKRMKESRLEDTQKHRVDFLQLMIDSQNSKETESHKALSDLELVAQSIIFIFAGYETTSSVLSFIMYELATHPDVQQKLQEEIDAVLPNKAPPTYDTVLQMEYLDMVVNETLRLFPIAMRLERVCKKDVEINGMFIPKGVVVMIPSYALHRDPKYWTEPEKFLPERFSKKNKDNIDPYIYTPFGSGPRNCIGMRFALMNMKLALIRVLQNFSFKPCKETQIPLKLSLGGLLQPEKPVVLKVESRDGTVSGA
Procedure, shortened: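 Signal was normalized against complete inhibition by 57 uM ketoconazole. The reaction used 20nM CYP3A4 with 25uM Luciferin-PPXE, 10-min compound preincubation and a 60-min NADPH-supported step at RT.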

[7] = target: DNA dC->dU-editing enzyme APOBEC-3G (Homo sapiens) (UniProt Q9HC16); experiment: qHTS for inhibitors of Vif-A3G interactions: Validation (AID 588379)
DNA dC->dU-editing enzyme APOBEC-3G (Homo sapiens), sequence (Q9HC16 whole entry, looked up): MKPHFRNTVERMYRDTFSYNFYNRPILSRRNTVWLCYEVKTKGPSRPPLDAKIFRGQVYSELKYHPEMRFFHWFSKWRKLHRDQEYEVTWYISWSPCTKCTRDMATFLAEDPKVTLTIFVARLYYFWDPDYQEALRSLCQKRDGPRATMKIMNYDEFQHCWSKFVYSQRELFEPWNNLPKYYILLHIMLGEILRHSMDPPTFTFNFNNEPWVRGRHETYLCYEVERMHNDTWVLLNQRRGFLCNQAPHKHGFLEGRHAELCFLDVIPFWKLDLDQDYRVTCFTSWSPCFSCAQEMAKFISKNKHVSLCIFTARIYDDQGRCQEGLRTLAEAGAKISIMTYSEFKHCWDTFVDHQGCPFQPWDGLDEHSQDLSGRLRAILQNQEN
Procedure, shortened: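 HeLa cells stably expressing Vif and A3G-eYFP, 700 cells/well, incubated overnight at 37 deg C, then exposed to compound overnight at 37 deg C. Inhibition of Vif-mediated degradation read as increased yellow fluorescence (Ex 488/Em 500-530) by laser-scanning cytometry.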

[8] = system: Zika virus NS2B-NS3 protease; experiment: Primary screen GU AMC qHTS for Zika virus inhibitors (AID 1347154); further: nearly all actives have a fitted effect of over 70% in size
Procedure, shortened: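 Unlinked Zika NS2B hydrophilic domain–NS3 protease complex at 25 nM in 10 mM Tris-HCl pH 8.0, 0.01% Tween 20, with an AMC peptide substrate. Fluorescence change (340/450 nm) over 15 min at room temperature, normalized to controls, fitted to 4-parameter Hill.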

[9] = Counterscreen qHTS for small molecule stabilizers of the endoplasmic reticulum resident proteome: GLuc-NoTag assay (AID 1508627);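 further: SH-SY5Y cells given compound then 100 nM thapsigargin to empty ER calcium; series mostly up to about 76 µM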
Procedure, shortened: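 SH-SY5Y cells stably expressing constitutively secreted GLuc without SERCaMP tag, exposed to compound for 19 hr, then to 100 nM thapsigargin for 4 hr at 37C. Medium luciferase was read by coelenterazine luminescence without lysis.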

[10] = Confirmatory qHTS for small molecule stabilizers of the endoplasmic reticulum resident proteome: Secreted ER Calcium Modulated Protein (SERCaMP) assay (AID 1508628); further: potency means the concentration at half of the fitted maximal effect; nearly all actives have a fitted effect of over 40% in size
Procedure, shortened: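 SH-SY5Y cells stably expressing GLuc-SERCaMP, treated 16 h with compound (primary 1.53, 7.67, 38.3 uM; confirmation 11 concentrations, up to 76.6 uM), then 100 nM thapsigargin for 4 h. Secreted Gaussia luciferase in medium read by coelenterazine luminescence.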

[11] = Cell Viability qHTS for small molecule stabilizers of the endoplasmic reticulum resident proteome (AID 1508629); details: cell viability counter-screen, 100 nM thapsigargin for final 4 h;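 further: human SH-SY5Y neuroblastoma cells carrying the GLuc-SERCaMP reporter; compound exposure about 46 h in total before the viability read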

**Q.** Which results are given for `CC(C)C[C@H]1C(=O)N2CCC[C@@H]2[C@]2(O)O[C@](NC(=O)[C@@H]3C=C4c5cccc6[nH]c(Br)c(c56)C[C@H]4N(C)C3)(C(C)C)C(=O)N12`?
**A.** Potency [1]: inactive; Potency [2]: > 46 µM; Potency [3]: > 46 µM; Potency [4]: inactive; Potency [5]: inactive; Potency [6]: inactive; Potency [7]: inactive; Potency [8]: inactive; Potency [9]: inactive; Potency [10]: 10 µM (active); max response [11]: -14.6%
